Reference: the supplement of paper PMC6897291
Structures can show the parent of a compound that is named as a salt.

Key:
U-2932 [1] = assay: growth inhibition by drug alone (1 - RLU/untreated control) (fraction); higher = stronger inhibition; settings: 177Lu-lilotomab satetraxetan 0 ug/ml
How it was run: (§1)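 Growth inhibition was calculated from RealTime-Glo RLU against untreated no-drug wells. Values equal 1 − RLU/mean of 48 untreated no-drug wells per plate, read daily from day 3 after 1 h at 37°C. RIVA and U-2932 cells, with or without 18 h pretreatment by a radiolabelled anti-CD37 antibody conjugate (~600 MBq/mg; 0.5 µg/ml RIVA, 1 µg/ml U-2932), were washed and plated at 3,000 cells/well on compound-printed plates at 10/100 nM (RIVA) or 10/1,000 nM (U-2932).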

RIVA [2] = assay: as above; settings: 177Lu-lilotomab satetraxetan 0 ug/ml
How it was run: as §1

U-2932 [3] = assay: growth inhibition by drug plus 177Lu-lilotomab satetraxetan (1 - RLU/untreated control) (fraction); higher = stronger inhibition; settings: 177Lu-lilotomab satetraxetan 1 ug/ml
How it was run: as §1

RIVA [4] = assay: as above; settings: 177Lu-lilotomab satetraxetan 0.5 ug/ml
How it was run: as §1

SMILES	growth inhibition by drug alone (U-2932 [1]; 10 nM, time (day): 3)	growth inhibition by drug alone (U-2932 [1]; 10 nM, time (day): 4)	growth inhibition by drug alone (U-2932 [1]; 10 nM, time (day): 5)	growth inhibition by drug alone (U-2932 [1]; 10 nM, time (day): 6)	growth inhibition by drug alone (U-2932 [1]; 1000 nM, time (day): 3)	growth inhibition by drug alone (U-2932 [1]; 1000 nM, time (day): 4)	growth inhibition by drug alone (U-2932 [1]; 1000 nM, time (day): 5)	growth inhibition by drug alone (U-2932 [1]; 1000 nM, time (day): 6)	growth inhibition by drug alone (RIVA [2]; 10 nM, time (day): 3)	growth inhibition by drug alone (RIVA [2]; 10 nM, time (day): 4)	growth inhibition by drug alone (RIVA [2]; 10 nM, time (day): 5)	growth inhibition by drug alone (RIVA [2]; 10 nM, time (day): 6)	growth inhibition by drug alone (RIVA [2]; 100 nM, time (day): 3)	growth inhibition by drug alone (RIVA [2]; 100 nM, time (day): 4)	growth inhibition by drug alone (RIVA [2]; 100 nM, time (day): 5)	growth inhibition by drug alone (RIVA [2]; 100 nM, time (day): 6)	growth inhibition by drug plus 177Lu-lilotomab satetraxetan (U-2932 [3]; 10 nM, time (day): 3)	growth inhibition by drug plus 177Lu-lilotomab satetraxetan (U-2932 [3]; 10 nM, time (day): 4)	growth inhibition by drug plus 177Lu-lilotomab satetraxetan (U-2932 [3]; 10 nM, time (day): 5)	growth inhibition by drug plus 177Lu-lilotomab satetraxetan (U-2932 [3]; 10 nM, time (day): 6)	growth inhibition by drug plus 177Lu-lilotomab satetraxetan (U-2932 [3]; 1000 nM, time (day): 3)	growth inhibition by drug plus 177Lu-lilotomab satetraxetan (U-2932 [3]; 1000 nM, time (day): 4)	growth inhibition by drug plus 177Lu-lilotomab satetraxetan (U-2932 [3]; 1000 nM, time (day): 5)	growth inhibition by drug plus 177Lu-lilotomab satetraxetan (U-2932 [3]; 1000 nM, time (day): 6)	growth inhibition by drug plus 177Lu-lilotomab satetraxetan (RIVA [4]; 10 nM, time (day): 3)	growth inhibition by drug plus 177Lu-lilotomab satetraxetan (RIVA [4]; 10 nM, time (day): 4)	growth inhibition by drug plus 177Lu-lilotomab satetraxetan (RIVA [4]; 10 nM, time (day): 5)	growth inhibition by drug plus 177Lu-lilotomab satetraxetan (RIVA [4]; 10 nM, time (day): 6)	growth inhibition by drug plus 177Lu-lilotomab satetraxetan (RIVA [4]; 100 nM, time (day): 3)	growth inhibition by drug plus 177Lu-lilotomab satetraxetan (RIVA [4]; 100 nM, time (day): 4)	growth inhibition by drug plus 177Lu-lilotomab satetraxetan (RIVA [4]; 100 nM, time (day): 5)	growth inhibition by drug plus 177Lu-lilotomab satetraxetan (RIVA [4]; 100 nM, time (day): 6)
CS(=O)(=O)N1CCN(Cc2cc3nc(-c4cccc5[nH]ncc45)nc(N4CCOCC4)c3s2)CC1	-0.0712	-0.0515	-0.0456	0.0469	0.69	0.786	0.802	0.82	-0.0821	-0.12	-0.138	-0.212	0.604	0.409	0.327	0.221	-0.0212	-0.0112	0.0169	0.184	0.81	0.875	0.897	0.913	0.351	0.467	0.488	0.493	0.532	0.5	0.486	0.45
O=C(O)c1ccc2c(c1)nc(Nc1cccc(Cl)c1)c1ccncc12 [cx-4945 (Silmitasertib)]	0.0111	-0.0226	-0.00497	0.0386	0.0436	0.0306	-0.0126	-0.0489	-0.142	-0.128	-0.161	-0.291	0.0492	-0.00845	-0.0374	-0.111	0.0376	0.0473	0.0445	0.189	0.0211	0.0508	0.0545	0.159	0.409	0.518	0.528	0.542	0.413	0.47	0.487	0.468
C[C@]12CC[C@@H]3c4ccc(O)cc4C[C@@H](CCCCCCCCC[S+]([O-])CCCC(F)(F)C(F)(F)F)[C@H]3[C@@H]1CC[C@@H]2O (some centres undefined)	0.0173	-0.00253	-0.129	-0.212	-0.176	-0.0393	-0.0718	-0.153	-0.00571	-0.0298	-0.0782	-0.352	-0.0427	-0.0179	-0.055	-0.154	-0.00503	0.0303	0.0351	0.137	-0.274	-0.0121	0.0312	0.0757	0.418	0.515	0.523	0.531	0.466	0.525	0.532	0.5
Fc1cc(-c2cccc3ncc(-c4cnn(C5CCNCC5)c4)nc23)cc(F)c1CN1CCOCC1	0.107	0.069	-0.083	-0.0936	0.0551	0.07	0.0444	-0.14	0.0385	0.00291	-0.0745	-0.286	-0.358	-0.305	-0.287	-0.341	0.0469	0.0958	0.15	0.179	0.041	0.106	0.135	0.237	0.548	0.579	0.59	0.593	0.571	0.589	0.6	0.592
CCCC(CCC)C(=O)O [Valproic acid sodium salt (Sodium valproate)]	0.135	0.0829	-0.0268	-0.0189	-0.0134	0.0276	-0.0122	-0.131	-0.0545	-0.0344	-0.0932	-0.3	0.0331	0.00236	-0.00506	-0.0995	0.0169	0.0448	0.0823	0.106	-0.06	0.0571	0.0167	0.0659	0.442	0.551	0.566	0.583	0.469	0.539	0.543	0.523
c1ccc2c(CCNc3ccc(Nc4ccncc4)cc3)c[nH]c2c1	0.0584	0.057	0.0439	-0.174	0.0747	0.114	0.115	-0.0134	-0.0529	-0.0355	-0.189	-0.337	-0.226	-0.135	-0.248	-0.272	0.0442	0.058	0.101	0.125	0.0679	0.191	0.21	0.292	0.249	0.475	0.497	0.5	0.12	0.259	0.278	0.294
Nc1nccc(Oc2ccc(NC(=O)c3c[nH]cc(-c4ccc(F)cc4)c3=O)cc2F)c1Cl	-0.0716	-0.0777	-0.0731	-0.06	-0.103	-0.0916	-0.0987	-0.109	-0.189	-0.254	-0.278	-0.424	-0.523	-0.459	-0.483	-0.598	-0.0906	-0.0231	0.0271	0.0973	-0.0589	0.0171	0.0665	0.209	0.468	0.516	0.536	0.547	0.364	0.43	0.425	0.43
CN(C)CCOc1ccc(/C(=C(/CCCl)c2ccccc2)c2ccccc2)cc1 [Toremifene Citrate (Fareston, Acapodene)]	0.147	0.112	-0.00292	-0.0137	0.104	0.101	-0.00882	0.0143	0.218	0.188	0.166	-0.0195	0.0631	0.0479	0.00246	-0.0264	0.111	0.144	0.204	0.262	0.0949	0.116	0.163	0.312	0.724	0.722	0.729	0.733	0.696	0.711	–	–
